Here are results for 16 compounds from PubChem BioAssay (Tox21).

Where “and” joins values, the source holds several entries; their conditions need not be identical. Identical values can stand only once. Records with an inconclusive call do not appear. A structure can be active in one record and inactive in another. Calls of active or inactive are those of the source. The call rests on the fitted dose curve; in most records, active means well fitted curve in the direction sought with a large enough effect in the repeat runs; inconclusive means weak or mixed curves; inactive means no such curve, though single readings can be large; an effect the other way counts as inactive or inconclusive.

Test [1] can be described thus: qHTS RealTime-Glo MT Cell Viability Assay in HepG2 cells - 8 hour (AID 1224873). Further: nearly all actives have a fitted effect of over 55% in size. Further: potency means the concentration at half of the fitted maximal effect. The gist of the method:
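Real-time viability: cells seeded at 600 per well together with NanoLuc and cell-permeant prosubstrate, compounds added after 5 h incubation. Luminescence tracked at 0, 8, 16, 24, 32 and 40 h of exposure.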
(In general: In qHTS, concentration-response curves come from the screen itself.)

Test [2] can be described thus: A CellTox Green Cytotoxicity Assay to monitor cytotoxicity in HEK293 cells - 24 hour (AID 1224875). Further: nearly all actives have a fitted effect of over 45% in size. Further: potency means the concentration at half of the fitted maximal effect. The procedure, abridged:
(§1)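 Cytotoxicity was tracked continuously in HEK293 cells by a DNA-binding dye excluded from viable cells. Compounds were transferred in DMSO 5 h after seeding; fluorescence was recorded at intervals up to 40 h.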

Test [3] can be described thus: A CellTox Green Cytotoxicity Assay to monitor cytotoxicity in HepG2 cells - 16 hour (AID 1224876). Further: nearly all actives have a fitted effect of over 45% in size. Further: potency means the concentration at half of the fitted maximal effect. The gist of the method:
(§2)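 Real-time, homogeneous cytotoxicity readout: dead-cell DNA staining by CellTox Green in HepG2 monolayers, fluorescence measured at timed intervals up to 40 h of continuous compound exposure.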

A short description of test [4]: qHTS RealTime-Glo MT Cell Viability Assay in HepG2 cells - 32 hour (AID 1224877). Further: nearly all actives have a fitted effect of over 55% in size. Further: potency means the concentration at half of the fitted maximal effect. The gist of the method: (§3)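 Cell number in HepG2 cultures estimated from NanoLuc luminescence generated by metabolic reduction of a prosubstrate by living cells. The homogeneous, nonlytic format allowed repeated reads at 0, 8, 16, 24, 32 and 40 h of compound exposure.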
Test [5] is described as follows: A CellTox Green Cytotoxicity Assay to monitor cytotoxicity in HepG2 cells - 24 hour (AID 1224878). Further: nearly all actives have a fitted effect of over 45% in size. Further: potency means the concentration at half of the fitted maximal effect. The procedure, abridged:
as §2

The nature of test [6]: A CellTox Green Cytotoxicity Assay to monitor cytotoxicity in HepG2 cells - 40 hour (AID 1224879). Further: nearly all actives have a fitted effect of over 40% in size. Further: potency means the concentration at half of the fitted maximal effect. The procedure, abridged: as §2
Test [7] in a line: qHTS RealTime-Glo MT Cell Viability Assay in HEK293 cells - 0 hour (AID 1224880). Further: top concentration of the series differs between compounds; nearly all actives have a fitted effect of over 45% in size. The gist of the method:
(§4)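 Nonlytic bioluminescent viability monitoring. HEK293 at 600 cells/well with reagent; 5 h settle; compound transfer by pintool; plates held at 37 C and read at set time points.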

A short description of test [8]: A CellTox Green Cytotoxicity Assay to monitor cytotoxicity in HEK293 cells - 32 hour (AID 1224881). Further: nearly all actives have a fitted effect of over 40% in size. Further: potency means the concentration at half of the fitted maximal effect. The gist of the method: as §1
Test [9] in a line: A CellTox Green Cytotoxicity Assay to monitor cytotoxicity in HepG2 cells - 0 hour (AID 1224882). Further: nearly all actives have a fitted effect of over 35% in size. Further: potency means the concentration at half of the fitted maximal effect. The gist of the method:
as §2

The nature of test [10]: qHTS RealTime-Glo MT Cell Viability Assay in HepG2 cells - 16 hour (AID 1224885). Further: nearly all actives have a fitted effect of over 50% in size. Further: potency means the concentration at half of the fitted maximal effect. The procedure, abridged:
as §3

A short description of test [11]: qHTS RealTime-Glo MT Cell Viability Assay in HEK293 cells - 24 hour (AID 1224886). Further: nearly all actives have a fitted effect of over 50% in size. Further: potency means the concentration at half of the fitted maximal effect. The gist of the method: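 Homogeneous bioluminescent viability format in HEK293 cells (600 cells/well). Following 5 h at 37 C/5% CO2, 23 nL compound was pintooled; the signal was measured repeatedly during 40 h incubation.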
A short description of test [12]: qHTS RealTime-Glo MT Cell Viability Assay in HEK293 cells - 8 hour (AID 1224887). Further: nearly all actives have a fitted effect of over 50% in size. Further: potency means the concentration at half of the fitted maximal effect. The gist of the method: as §4
Test [13] can be described thus: A CellTox Green Cytotoxicity Assay to monitor cytotoxicity in HEK293 cells - 16 hour (AID 1224888). Further: nearly all actives have a fitted effect of over 35% in size. Further: potency means the concentration at half of the fitted maximal effect. The gist of the method: as §1
Test [14] can be described thus: qHTS RealTime-Glo MT Cell Viability Assay in HepG2 cells - 0 hour (AID 1224889). Further: nearly all actives have a fitted effect of over 50% in size. The gist of the method:
as §3

Test [15] is described as follows: A CellTox Green Cytotoxicity Assay to monitor cytotoxicity in HepG2 cells - 8 hour (AID 1224890). Further: nearly all actives have a fitted effect of over 45% in size. Further: potency means the concentration at half of the fitted maximal effect. The procedure, abridged: as §2
The nature of test [16]: qHTS assay to identify small molecule antagonists of the estrogen receptor alpha (ER-alpha) signaling pathway using the BG1 cell line in the presence of 0.1 nM 17-beta-estradiol - cell viability counter screen (AID 1259241). Further: nearly all actives have a fitted effect of over 40% in size. The procedure, abridged: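 Cells were plated and left 24 hr, compounds in DMSO were pinned in, 17beta-estradiol was added to 0.1 nM final, and after 22 hr CellTiter-Fluor reagent was added for 30 min before fluorescence was read.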

Test [17] can be described thus: qHTS RealTime-Glo MT Cell Viability Assay in HEK293 cells - 40 hour (AID 1224874). Further: nearly all actives have a fitted effect of over 50% in size. Further: potency means the concentration at half of the fitted maximal effect. To be noted: RealTime-Glo luminescence; max response: stronger effect = lower value. The procedure, abridged: as §4
Test [18] is described as follows: A CellTox Green Cytotoxicity Assay to monitor cytotoxicity in HepG2 cells - 32 hour (AID 1224883). Further: nearly all actives have a fitted effect of over 50% in size. Further: potency means the concentration at half of the fitted maximal effect. The procedure, abridged: as §2
Test [19] can be described thus: A CellTox Green Cytotoxicity Assay to monitor cytotoxicity in HEK293 cells - 8 hour (AID 1224884). Further: nearly all actives have a fitted effect of over 35% in size. Further: potency means the concentration at half of the fitted maximal effect. The gist of the method: as §1
On the % scale 0 is the no-effect control and ±100 the full control effect.

As to `O=C(O)c1c(Cl)cccc1Cl`, the Potency entry in [1], in test [2], in test [3], in [4], in test [5] and in test [6] was “inactive” each time. For the same compound, the Potency result in test [7], in test [8], in test [9], in [10], in test [11] and in test [12] was “inactive” throughout. The Potency result in [13], in test [14], in [15] and in test [16] was “inactive” each time.
Regarding `CCc1cc(SCc2sc(-c3ccc(C(F)(F)F)cc3)nc2CN2CCN(c3ccc(OC)cc3)CC2)ccc1OCC(=O)O`, the Potency result in test [1], in [3], in [5], in test [7], in test [9] and in test [18] was “inactive” each time. Also, the Potency result in [19], in test [13], in [14] and in test [15] was “inactive” each time. Besides, the values for the Potency in test [17] and in [11] were 19.5 µM (active) and 21.9 µM (active), respectively.
In the case of `CCOc1ccc2nc3cc(N)ccc3c(N)c2c1`, the Potency entry in test [1], in [3], in [7], in test [9], in [12] and in test [13] was “inactive” in each case. Also, the Potency result in test [14] and in test [15] was “inactive” each time. Further, the Potency in [17] was 13.4 µM (active); in test [4] it was 8.49 µM (active); in [5], 23.9 µM (active); in test [6], 6.01 µM (active); in test [18], 16.9 µM (active).
Turning to `O=C1c2ccccc2Cc2ccccc21`, the Potency entry in test [1], in test [2], in test [3], in [4], in test [5] and in test [6] was “inactive” each time. Further, the Potency result in [7], in test [8], in [9], in test [10], in [11] and in test [12] was “inactive” each time. For the same compound, the Potency result in test [13], in test [14], in test [15] and in test [16] was “inactive” in each case.
`CCCCCCCCNC(C)C(O)c1ccc(SC(C)C)cc1` (configuration not stated): the Potency is 21.3 µM (active) in test [1]; 16.9 µM (active) in [2]; 16.9 µM (active) in test [3]; 13.4 µM (active) in test [4]; 16.9 µM (active) in [5]; 15.1 µM (active) in test [6]. For the same compound, the Potency in test [18] is 16.9 µM (active); in [19], 21.3 µM (active); in [10], 15.1 µM (active); in test [11] it was 9.52 µM (active); in test [12], 10.7 µM (active); in [13] it was 19 µM (active). Also, the Potency in test [15] was 21.3 µM (active). In addition, in [9], the Potency entry is “inactive”.
`Fc1ccc([C@@H]2CCNC[C@H]2COc2ccc3c(c2)OCO3)cc1`: the Potency result in test [1], in test [2], in test [9], in [19], in test [13] and in test [15] was “inactive” throughout. Moreover, the Potency entry in test [16] is “inactive”. Besides, the Potency in test [3] is 23.9 µM (active); in [5] it was 26.8 µM (active); in test [6], 26.8 µM (active); in test [18], 26.8 µM (active).
For the compound `Clc1ccc2cc3ccccc3cc2c1`, the Potency result in [1], in [2], in test [3], in test [4], in [5] and in test [8] was “inactive” in each case. Further, the Potency entry in [9], in test [10], in test [13], in [15] and in test [16] was “inactive” each time.
As to `CCCCCOc1ccccc1/C(=C\SC)n1ccnc1`, the Potency entry in test [1], in test [2], in test [3], in test [4], in [5] and in test [7] was “inactive” each time. Moreover, the Potency entry in [9], in test [18], in test [10], in [13], in test [14] and in test [15] was “inactive” throughout. Moreover, in test [16], the Potency entry was “inactive”.
`CCCCCCCCOc1ccccc1C(=O)Nc1ccc(C(=O)OCC[N+](C)(CC)CC)cc1`: the Potency was 21.3 µM (active) in [17]; 23.9 µM (active) in test [2]; 23.9 µM (active) in [3]; 26.8 µM (active) in test [5]; 23.9 µM (active) in test [6]; 23.9 µM (active) in [8]. The Potency was 23.9 µM (active) in [18], 23.9 µM (active) in test [19], 23.9 µM (active) in [13] and 26.8 µM (active) in test [15]. Also, the Potency result in test [12] and in test [16] was “inactive” each time.
As for `Oc1ccc2cc(SSc3ccc4cc(O)ccc4c3)ccc2c1`, the Potency entry in [1], in test [3], in test [4], in [5], in [7] and in test [9] was “inactive” in each case. Moreover, the Potency entry in test [10], in [14], in [15] and in test [16] was “inactive” throughout. Also, the Potency entry is “inactive and 21.9 µM (active)” in test [6]; 43.7 µM (active) and 19.5 µM (active) in test [8]; 49 µM (active) in [11]; 39 µM (active) in test [12].
Regarding `CCN(CC)CCNC(=O)c1c(C)[nH]c(/C=C2\C(=O)Nc3ccc(F)cc32)c1C`, the Potency in [2] is 23.9 µM (active); in [3], 21.3 µM (active); in test [4] it was 19 µM (active); in [5] it was 19 µM (active); in [6], 9.52 µM (active); in test [8] it was 23.9 µM (active). The Potency was 21.3 µM (active) in test [9]; 10.7 µM (active) in test [18]; 21.3 µM (active) in test [10]; 9.52 µM (active) in [11]; 21.3 µM (active) in test [12]; 23.9 µM (active) in test [13]. Further, the Potency in [15] was 19 µM (active). For the same compound, the Potency result in test [7] was “inactive”.
For `CC1=C(/C=C/C(C)=C/C=C/C(C)=C/C=O)C(C)(C)CCC1`, the Potency in test [17] was 19.4 µM (active); in test [2] it was 38.7 µM (active); in test [5], 54.6 µM (active); in [6], 48.7 µM (active); in test [8], 38.7 µM (active); in [18], 48.7 µM (active). Moreover, the Potency is 48.7 µM (active) in [19], 48.7 µM (active) in [10], 17.3 µM (active) in test [11] and 43.4 µM (active) in [13]. Besides, the Potency result in test [7] and in test [9] was “inactive” throughout.
Take `CCCC(=O)OC[C@@H](OC(=O)CCC)[C@@H](OC(=O)CCC)[C@H](Cn1c2nc(=O)[nH]c(=O)c-2nc2cc(C)c(C)cc21)OC(=O)CCC`: the max response in test [17] was -24.9% (inactive). The Potency was 21.3 µM (active) in test [2]; 19 µM (active) in [3]; 21.3 µM (active) in test [5]; 21.3 µM (active) in test [6]; 16.9 µM (active) in test [9]; 19 µM (active) in test [18]. The results for the Potency in [13] and in test [15] were 21.3 µM (active) and 19 µM (active), respectively. In addition, the Potency result in test [7] and in test [14] was “inactive” each time.
For the compound `CC(C)(C)C1CCC(CC2=C(O)c3ccccc3C(=O)C2=O)CC1` (configuration not stated), the Potency entry in test [1], in test [4], in test [7], in test [9], in test [10] and in test [13] was “inactive” each time. The Potency result in test [15] is “inactive”. Also, the Potency in [8] is 21.3 µM (active).
As to `Cc1cccc2c1cc1ccc3cccc4ccc2c1c34`, the Potency entry in test [1], in [3], in test [4], in test [5], in test [6] and in test [9] was “inactive” in each case. The Potency result in test [18], in [10], in test [14] and in test [15] was “inactive” throughout.
With `CN1CCN(CCC(=O)N2c3ccccc3Sc3ccc(C(F)(F)F)cc32)CC1`, the Potency result in test [1], in test [7], in [19], in [13] and in test [16] was “inactive” throughout. Further, the Potency is 10.7 µM (active) in [3]; 26.8 µM (active) in test [4]; 15.1 µM (active) in test [5]; 21.3 µM (active) in [6]; 19 µM (active) in test [18].
